# Compound activity from PubChem BioAssay.
# Hits are enriched below; roughly 5.7% of the tested compounds scored in any of these assays.
# HT1080 IDH1KD tx: kills HT-1080 cells with IDH1 knockdown | Potency, µM (highest dose often 46.1 µM), without a hit: top-dose activity, negative = toxicity, usual class: cytotoxic | AID 686971 | actives 2% (n = 360,000) | HT-1080 IDH1 knockdown viability, ATP luminescence, 48 h;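 note: 0% = DMSO wells and -100% = cell-free medium wells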
#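 IDH1KD HT-1080 cells, 750/well, RPMI + 5% FBS; compound pinned after 2 h settling; 48 h, 37 °C; CellTiter-Glo luminescence; % activity normalised to DMSO and no-cell wells; curves fitted, classed by r2 and efficacy.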
# HT1080NT lethal: kills 2HG-producing HT-1080-NT fibrosarcoma cells; Potency, µM (highest dose often 46.1 µM), for the others: at the highest dose activity, negative = less viability, usual class: cytotoxic; AID 686970; actives 1.6% (n = 360,000); HT-1080-NT fibrosarcoma viability, CellTiter-Glo ATP luminescence, 48 h;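 note: NT is the 2HG producing partner of a matched IDH1 knockdown line; 0% = DMSO-treated cells and -100% = media-only wells without cells; nearly all actives have a fitted effect of over 55% in size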
#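 HT-1080-NT fibrosarcoma cells (2HG-overproducing), 750 cells/well in RPMI with 5% FBS, dosed after 2 h and incubated 48 h at 37C. CellTiter-Glo luminescence normalized to DMSO and no-cell wells; concentration-response curves fitted and classed.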
# KB-V1 MDR tox: KB-V1 MDR subline cytotoxicity; actives 3.4% (n = 400,000); Potency, µM (doses to about 46.1 µM), hits mostly cytotoxic; AID 1347076; KB-V1 MDR cells viability, CellTiter-Glo, 72 h; note: nearly all actives have a fitted effect of over 60% in size
#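 Compound-treated KB-V1 multidrug-resistant cells, 72 h, 37 degrees C; viability by CellTiter-Glo. Fitted qHTS curves give the values.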
# KB-3-1 cytotox: KB-3-1 parental cell cytotoxicity. actives 1.4% (n = 400,000). Potency, µM (highest dose often 46.1 µM), usual class: cytotoxic. AID 1347075. KB-3-1 viability, CellTiter-Glo ATP luminescence, 72 h; note: nearly all actives have a fitted effect of over 60% in size
#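 Viability of parental KB-3-1 cells, measured by CellTiter-Glo luminescence, followed a 72 h incubation at 37 °C with pinned compounds in phenol-red-free DMEM containing 10% FBS.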
# Starred values were filed as active, the others as inactive; i = inactive; ? = inconclusive; · = no result shown; ! = a repeat was not active; [ ] = remark or other dose. Calls come from the whole dose curve; as a rule, active = well fitted curve in the direction sought with a large enough effect; inconclusive = small, poorly fitted or top-dose-only effect, or another doubt; inactive = no such curve, though single readings can be large; an effect the other way counts as inactive or inconclusive. Unless noted, % is set by controls: 0 for no effect and ±100 for the full control effect; potency is the fitted concentration of half-maximal effect.
SMILES,HT1080 IDH1KD tx,HT1080NT lethal,KB-V1 MDR tox,KB-3-1 cytotox
Nc1[nH]c(C(=O)c2ccccc2)c(-c2ccc([N+](=O)[O-])cc2)c1C(=O)NCCc1c[nH]c2ccccc12,?,?,23µM*,?
CCOC(=O)c1sc2nccc(N(C)C)c2c1N=CNOCc1ccccc1,-24%,-29%,9.2µM*,?
CCOc1cc(CNC(=O)C2COc3ccccc3C2)cc(OCC)c1OCC (stereo unspecified),·,·,i,i
CCOC(=O)N1CCN(CCC(=O)Nc2ccc(Br)c(C)c2)CC1,-9%,-5%,18µM*,?
CC(=O)C1=C(c2ccccc2)OC(N)=C(C#N)C1c1ccccc1C (stereo unspecified),6%,10%,i,i
CN(C)c1ccc(NC(=O)Nc2cccc(Cl)c2)cc1,-10%,?,13µM*,i
COC(=O)[C@@]12C[C@@H](CC(=O)NCCc3ccccc3OC)C(=O)N(CCc3ccc(OC)c(OC)c3)C1=CCC(C)(C)C2,?,?,21µM*,?
Cc1ccc2sc(N(CCCN(C)C)C(=O)CN3C(=O)c4ccccc4C3=O)nc2c1C,?,16µM*,i,i
CC1CCN(CC(=O)Nc2nc(-c3ccccc3)cs2)CC1,5%,-3%,i,i
Cc1ccc(NS(=O)(=O)c2cccc(C(=O)N3CCCCCC3)c2)cc1,-10%,-14%,i,i
COc1ccccc1-c1noc(-c2ccc(NCc3ccco3)c([N+](=O)[O-])c2)n1,·,·,i,i
Cc1cc(Br)ccc1OCCn1ccnc1,1%,-2%,16µM*,i
C[C@H]1CN([C@@H](C)CO)S(=O)(=O)c2ccc(Br)cc2O[C@H]1CN(C)S(=O)(=O)c1ccccc1,-7%,-10%,?,i
Cc1nc2c(c(=O)n1CCC1=CCCCC1)c1nc3ccccc3nc1n2/N=C/c1ccccc1,12%,2%,9.2µM*,i
Cc1cc(C)nc(/N=C(\N)Nc2ccc(OCc3ccccc3)cc2)n1,?,18µM*,?,?
Cc1cc(C)cc(N(CCC(=O)O)S(=O)(=O)c2ccc(Cl)cc2)c1,17%,23%,i,i
Cc1ccccc1N1C(=O)CN(Cc2sccc2C)C1=S,1%,7%,3.3µM*,?
CCN(CC)CCSc1nnc2c3cc(C)ccc3n(Cc3ccccc3)c2n1,23µM*,16µM*,i,i
CCCCCCCNC(=O)c1ccc(N2CCC3(CC2)OCCO3)c([N+](=O)[O-])c1,0%,-1%,9.2µM*,i
Nc1nc(N)c2c(OCc3ccc(C(F)(F)F)cc3)cccc2n1,·,·,i,?
CCc1c(C)sc(NC(=O)OC)c1C(N)=O,2%,2%,i,i
CCC(Sc1nc(-c2ccccc2F)nc2c1Cc1c(CO)cnc(C)c1O2)C(=O)Nc1cc(C)ccc1C (stereo unspecified),·,·,i,i
CC(=O)Nc1ccc(S(=O)(=O)Oc2cccc(N3C(=O)C4CC=CCC4C3=O)c2)cc1 (stereo unspecified),-1%,4%,i,i
CNC(=S)N(Cc1ccco1)Cc1cc2cc(OC)ccc2[nH]c1=O,-6%,-6%,?,i
Cn1c(=O)oc2cc(S(=O)(=O)N3CCC(C(=O)N4CCN(c5cccc(Cl)c5)CC4)CC3)ccc21,·,·,i,i
SMILES,HT1080 IDH1KD tx,HT1080NT lethal,KB-V1 MDR tox,KB-3-1 cytotox
CSc1ccccc1NC(=O)CN(C)CC(=O)c1c(C)[nH]c2ccccc12,4%,-5%,21µM*,i
Cc1ccc2cc3c(N)nn(C(=O)c4cccc(F)c4)c3nc2c1,·,·,i,i
COc1ccc(-c2csc(C(C)(O)c3cccc(OC)c3)n2)cc1 (stereo unspecified),?,-14%,?,i
O=C(CNC(=O)c1ccc2c(c1)OCO2)N/N=C/c1cc(Br)ccc1O,12µM*,?,i,?
CC(C)Sc1nc2sc3c(c2c2nnc(SCC(=O)NCc4ccco4)n12)CCCC3,3%,5%,18µM*,i
N#CC1=C(N)Oc2cc(O)ccc2C1c1ccccc1 (stereo unspecified),?,?,18µM*,?
Cc1ccc(-c2nc3ncccc3o2)cc1NC(=O)c1ccc(-c2cccc(Cl)c2C)o1,·,·,i,i
COc1ccc(OC)c(CN2C(=O)c3ccccc3C2c2nnnn2-c2ccc3c(c2)OCCO3)c1 (stereo unspecified),?,?,i,4.6µM*
CCOc1cc(/C=C/c2ccc3cccc([N+](=O)[O-])c3n2)ccc1OCC(=O)N(C)C,-15%,5%,18µM*,?
CCCNc1nc(NCc2ccccc2OC)c2cnn(C)c2n1,·,·,i,?
COc1cc2c3nnc(-c4ccccc4)c-3cn(Cc3ccc(F)cc3)c2cc1OC,21µM*,18µM*,i,i
CC(=O)O[C@H]1C(=O)[C@@]2(C)[C@H]([C@H](OC(=O)c3ccccc3)[C@]3(O)C[C@H](OC(=O)[C@H](O)[C@@H](NC(=O)c4ccccc4)c4ccccc4)C(C)=C1C3(C)C)[C@]1(OC(C)=O)CO[C@@H]1C[C@@H]2O,0.0082µM*,?,13µM*!,0.046µM*!
CCn1c(SCc2cccc(C)c2)nnc1-c1ccccc1,-14%,5%,15µM*,i
Cc1ccc(NC(=S)N2CCCC(c3nc4ccccc4[nH]3)C2)cc1 (stereo unspecified),12%,1%,i,i
CCOc1ccc(OCC)c(NC(=O)CSc2nc3c(c(=O)n(C)c(=O)n3C)n2C(C)C)c1,4%[9.24 µM],-46%,18µM*,?
O=[N+]([O-])c1cccc(S(=O)(=O)N2CCN(c3nc(-c4cccs4)nc4ccccc34)CC2)c1,·,·,i,i
Cc1ccc(C)c(N2CCN(C(=O)CCCN3C(=S)NC(C)(C)CC3C)CC2)c1 (stereo unspecified),?,?,?,21µM*
COc1ccc2ccccc2c1CNC(C)CCc1ccccc1 (stereo unspecified),18µM*,?,i,i
CC(C)C(NS(=O)(=O)c1c(Cl)cccc1Cl)C(=O)OCC(=O)c1c[nH]c2ccccc12 (stereo unspecified),-26%,-17%,21µM*,i
COc1ccccc1N1CCN(C(=O)c2cnn(C(C)(C)C)c2C2CCN(C(=O)OC(C)(C)C)CC2)CC1,·,·,i,i
Cc1ccc(C)c(N2CCN(C(=O)C3CCN(S(=O)(=O)c4c(C)noc4C)CC3)CC2)c1,18µM*,-25%,?,8.2µM*
Fc1ccc2[nH]c3c(N4CCc5ccccc5C4)ncnc3c2c1,2.6µM*,10µM*,6.5µM*,?
COc1ccc(NC(=O)C2CCCN(C(=O)NC3CCCCC3)C2)cc1OC (stereo unspecified),10%,1%,15µM*,i
Cc1ccc(-c2cc(C(=O)N(Cc3ccc(C(C)(C)C)cc3)Cc3ccco3)no2)cc1,·,·,i,i
Cc1ccc(CNC(=O)c2ccc(C)c(S(=O)(=O)N3CCCCC3)c2)cc1,2%,5%,i,i
N#C/C(=C/c1ccc(Sc2nc3ccccc3[nH]2)o1)c1cccc(Br)c1,?,?,18µM*,?
